High-throughput results: PubChem, several laboratories
CendR NRP1 mod = modulators of CendR peptide binding to NRP-1, primary screen, biochemical, fluorescence polarization, uHTS. actives 0.85% (n = 360,000). inhibition, % at 25 µM. AID 602438, 2012. Neuropilin-1 (Homo sapiens), O14786. FAM-RPARPAR peptide binding to NRP-1;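 active means inhibition or corrected inhibition above about 18%, plus a signal ratio from 0.5 to 1.5, limit read from the data, passing the limit was not always enough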
MEKK2wt PB1 HTS = modulators of MEK5 binding to wildtype MEKK2, primary screen, biochemical, multiplex bead flow cytometry, Alexa488-MEK5 | Alexa488-MEK5 binding to MEKK2 WT; actives lie on both sides | AID 1531, 2009 | actives 1.1% (n = 290,000) | binding response (% of control), % at 10 µM | Mitogen-activated protein kinase kinase kinase 2 (Homo sapiens), Q9Y2U5; in the data active means binding response below about 67% or above about 130%
MEKK2 mut-MEK5 = MEK5 binding signal on mutant MEKK2 PB1, primary screen, biochemical, multiplex bead flow cytometry, Alexa488-MEK5; Alexa488-MEK5 binding to MEKK2 mutant; percent response, % at 10 µM; actives 0.35% (n = 290,000); AID 1530, 2009; in the data active means percent response above about 24%, passing the limit was not always enough
SKN-1 block = suppressors of acrylamide-induced Pgst-4::GFP reporter in worms, primary screen, SKN-1 inhibitor project, whole organism, uHTS, GFP/RFP fluorescence ratio, strain VP596; C. elegans VP596 Pgst-4::GFP/RFP ratio, 24 h; inhibition, % at 21.8 µM; actives 0.49% (n = 360,000); AID 624304, 2012;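 active means interference check ratio from 0.5 to 1.5 plus GFP to RFP signal ratio inhibition reaching or exceeding a fixed threshold, cut at about 30% in these data, passing the limit was not always enough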
MEKK3 PB1 HTS = modulators of MEKK3-MEK5 PB1 binding, primary screen, biochemical, wildtype MEKK3, multiplex bead flow cytometry, Alexa488-MEK5; Mitogen-activated protein kinase kinase kinase 3 (Homo sapiens), Q99759; bead-based flow cytometry, Alexa488-MEK5 binding to MEKK3; actives lie on both sides; 0 = blocked by unlabeled MEK5, 100 = vehicle; binding response (% of control), % at 10 µM; actives 1.4% (n = 290,000);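 active means binding response more than 3 SD above or below the average of its plate-row segment, actives on both sides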;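 further: Alexa488 bead fluorescence after subtracting the streptavidin-only scavenger bead signal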
Target sequence (Q99759 whole entry, looked up): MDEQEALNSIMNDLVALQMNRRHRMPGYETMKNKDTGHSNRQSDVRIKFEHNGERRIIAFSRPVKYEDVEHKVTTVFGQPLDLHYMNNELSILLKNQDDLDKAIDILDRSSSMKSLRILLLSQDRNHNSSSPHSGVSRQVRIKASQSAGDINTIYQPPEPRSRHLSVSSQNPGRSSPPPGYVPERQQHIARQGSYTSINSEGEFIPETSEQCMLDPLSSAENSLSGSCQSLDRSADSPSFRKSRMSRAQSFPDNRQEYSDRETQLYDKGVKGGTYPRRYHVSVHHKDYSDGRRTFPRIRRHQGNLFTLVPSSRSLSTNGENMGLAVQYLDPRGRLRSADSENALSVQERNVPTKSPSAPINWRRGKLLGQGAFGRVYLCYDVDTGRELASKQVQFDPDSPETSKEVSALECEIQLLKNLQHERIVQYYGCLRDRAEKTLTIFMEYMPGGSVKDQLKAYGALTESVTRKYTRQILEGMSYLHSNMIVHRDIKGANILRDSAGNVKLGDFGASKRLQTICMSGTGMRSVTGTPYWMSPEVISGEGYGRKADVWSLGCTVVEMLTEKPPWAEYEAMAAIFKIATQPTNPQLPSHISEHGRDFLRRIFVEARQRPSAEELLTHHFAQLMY
MEKK2wt confirm = modulators of MEK5 binding to wildtype MEKK2, confirmation, biochemical, single concentration, multiplex bead flow cytometry; shares compounds with MEKK3 PB1 HTS; Alexa488-MEK5 binding to MEKK2 WT; actives lie on both sides; binding response (% of control), % at 10 µM; actives 2.4% (n = 5,900); in the data active means binding response below about 16% or above about 210%; inactive means in between
MEKK2mut-MEK5 = mutant MEKK2 PB1-MEK5 binding signal retest – biochemical, single concentration, multiplex bead flow cytometry, confirmation. percent response, % at 10 µM. Alexa488-MEK5 binding to MEKK2 mutant. shares compounds with MEKK3 PB1 HTS. actives 2% (n = 5,900); in the data active means percent response mostly above about 71%, no sharp cut-off; inactive means mostly below about 38%;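 further: higher means compound restores mutant binding toward wildtype level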
MEKK3-MEK5 inh = MEKK3 wild-type PB1 binding to MEK5, inhibitors, confirmation, biochemical, bead multiplex flow cytometry, single concentration, wildtype; Alexa488-MEK5 binding to MEKK3; active compounds read low; binding response (% of control), % at 10 µM; actives 1.8% (n = 5,900); shares compounds with MEKK3 PB1 HTS;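 active means binding response below 72% of control, or above a set upper limit, though filed actives all read lower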;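 further: 100% = DMSO only wells and 0% = binding blocked by excess unlabeled MEK5; lower values mean stronger disruption of MEK5 binding to MEKK3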
The depositor's hits bear a star; . = no result shown; + = active, no number; [ ] = remark or other dose. This is a sample that favours compounds with a hit; in the whole collection about 3.2% have one here.

SMILES	CendR NRP1 mod	MEKK2wt PB1 HTS	MEKK2 mut-MEK5	SKN-1 block	MEKK3 PB1 HTS	MEKK2wt confirm	MEKK2mut-MEK5	MEKK3-MEK5 inh
O=C1S/C(=C\c2ccc(O)c([N+](=O)[O-])c2)C(=O)N1Cc1cccc([N+](=O)[O-])c1	-3	84	-8	-3	91	.	.	.
COc1ccccc1N1CCN(C(=O)C(C)NC(=O)c2cccc([N+](=O)[O-])c2)CC1 (stereo not drawn)	8	97	-5	12	104	.	.	.
O=C(NCCc1ccccc1F)C1CC(=O)N(c2ccc3c(c2)OCCO3)C1 (stereo not drawn)	10	.	.	12	.	.	.	.
O=c1cc(-c2ccc(F)cc2)oc2ccccc12	7	2.0*[inhibitor]	2	53*	2.0*[inhibitor]	99	6	104
COc1c(C=O)c2c(c(OC)c1OC)-c1ccc(OC)c(=O)cc1C(NC(C)=O)CC2 (stereo not drawn)	-4	.	.	3	.	.	.	.
CCS(=O)(=O)c1ccc(N=Nc2ccc(O)c3ncccc23)c(OC)c1	16	108	0	6	131*	99	1	99
O=C(NC(N1CCOCC1)C(Cl)(Cl)Cl)c1ccccc1Cl (stereo not drawn)	7	55*[inhibitor]	-6	4	84	106	8	107
Cn1c(Cn2c(C(F)(F)F)nc3ccccc32)nc2ccccc21	-4	110	24*	19	109	102	5	103
CCCS(=O)(=O)NC(=O)C1(C)CCN(C(=O)c2ccc(SC(F)(F)F)cc2)C1 (stereo not drawn)	-3	.	.	22	.	.	.	.
Nc1ccc(-c2nc3ccc(N)cc3[nH]2)cc1	5	73	-17	-1	69	.	.	.
CCCCCCCCCCC[N+](C)(C)CC/C=C1/c2ccccc2Sc2ccc(Cl)cc21	0	278*	143*	7	97	195	60	111
O=C(c1ccccc1)c1c[nH]c2cc3c(cc2c1=O)OCO3	.	97	-1	.	127	.	.	.
Cc1nc(N=C(N)N)nc2ccccc12	2	77	-11	-2	75*[inhibitor]	107	19	101
O=C(/C=C/Nc1ccc(Cc2ccc(N/C=C/C(=O)C(F)(F)F)cc2)cc1)C(F)(F)F	-12	102	0	-9	134*	103	0	102
FC(F)(F)c1nnc2ccc(N3CCCCCC3)nn12	18	91	-14	16	81*[inhibitor]	98	-2	100
CC1CC(C)CN(S(=O)(=O)c2ccc3c(c2)CC(C)N3C(=O)C2CC2)C1 (stereo not drawn)	1	98	-3	-2	102	.	.	.
Cc1ccc(Cc2c(C)nc3nc(SCC(=O)NCc4ccco4)nn3c2C)cc1	-11	129	6	-1	122*	100	3	106
COC(=O)[C@@]12C[C@@H](CC(=O)NCCCN3CCCC3=O)C(=O)N(Cc3ccc4c(c3)OCO4)C1=CCC(C)(C)C2	4	.	.	4	.	.	.	.
C#CCOCCOCCOCCNc1nc(N2CCN(C(=O)[C@H]([C@@H](C)CC)n3cc([C@@H](N)CO)nn3)CC2)nc(N2CCN(C(=O)[C@H](Cc3ccc(O)cc3)n3cc([C@@H](N)C(C)CC)nn3)CC2)n1 (stereo partly drawn)	8	111	11	3	106	.	.	.
CC1(C)COC(c2cc3c(cc2Br)OCO3)OC1	0	.	.	15	.	.	.	.
CC(NC(=O)COc1ccc(Br)cc1)C1CCCO1 (stereo not drawn)	1	106	6	-16	103	.	.	.
c1ccc(C(NCCNC(c2ccccc2)c2ccccc2)c2ccccc2)cc1	-1	142*	27*	0	111	151	26	108
CC(C)(C)C(=O)COC(=O)c1c2c(nc3ccccc13)CCC2	7	89	-12	4	98	.	.	.
COc1ccc(C[C@H]2CN3C(=NC[C@@H]3Cc3ccccc3)N2CCNC(=O)c2ccc(C)c(Br)c2)cc1	1	271*	132*	-18	109	200	56	102
Cc1ccc(N=C2NC(=O)S/C2=C\c2ccco2)cc1	-58	100	1	7	100	.	.	.
SMILES	CendR NRP1 mod	MEKK2wt PB1 HTS	MEKK2 mut-MEK5	SKN-1 block	MEKK3 PB1 HTS	MEKK2wt confirm	MEKK2mut-MEK5	MEKK3-MEK5 inh
Oc1ccc(O)c(-c2cnns2)c1	-12	105	0	-3	132*	111	6	107
Nc1ccccc1SC1CC(=O)N(c2ccccc2Cl)C1=O (stereo not drawn)	12	59	-24	1	49*[inhibitor]	101	7	102
C[C@H](NC(=O)c1ncn2c1C(=O)N[C@@H](C)C2)C(=O)OC(C)(C)C	8	.	.	12	.	.	.	.
Cc1cc2cc(CN(CCN(C)C)C(=S)NCc3ccco3)c(=O)[nH]c2cc1C	-32	160*	8	-5	84	118	8	103
Cc1ccc(C(=O)C[n+]2ccccc2)cc1	-2	96	-6	3	91	.	.	.
CCOc1ccc(S(=O)(=O)NCCC(=O)OCC(=O)NC(=O)c2cccn2C)cc1	-3	.	.	15	.	.	.	.
CCCCN(C=O)c1c(CC)nc2c(OCc3ccc(Cl)cc3Cl)cccn12	3	.	.	11	.	.	.	.
Cc1ccc(C)c2c1cc(C)c1nnc(SCC(=O)c3cccs3)n12	0	112	4	2	148*	99	-6	97
CC(C)CNC(=O)C1C(=O)Nc2ccccc2C(=O)N1C(C)(C)C (stereo not drawn)	12	.	.	-11	.	.	.	.
CC12CCCC[C@@H]1CCC1C2CCC2(C)C1CC[C@@]2(O)CNCCO (stereo partly drawn)	-1	136*	25*	15	106	107	10	87
CC(C)Cc1ccc(C(=O)NCCOc2ccccc2)o1	6	104	0	7	105	.	.	.
Nc1ccc(Sc2nnnn2-c2ccccc2)c(Cl)c1	1	-3.0*[inhibitor]	-26	9	1.0*[inhibitor]	100	-2	102
c1ccc(Nc2nc(NCc3ccco3)c3ccccc3n2)cc1	1	174*	10	-7	100	190	62	115
Cc1cccc(C2c3[nH]c4ccccc4c3CCN2C(=O)c2noc3c2CCCC3)n1 (stereo not drawn)	13	95	-5	9	99	.	.	.
